Among the data in PubChem BioAssay are growth inhibition, inhibition and outcome values, retold here.

A number with no mark means an inactive call. For some assays here: Results with a measured potency or affinity are listed apart. Active and inactive are the calls of the source. Unless noted, the rule behind the calls is not given here.

The nature of test [1]: antimalarial activity against Dd2 strain (AID 2302;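 active = growth inhibition above 50% at the single 2 µM test dose, taken to imply half-maximal potency below 2 µM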;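 note: 0% = DMSO untreated growth and 100% = chloroquine plus artemisinin killed control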). The note with it: P. falciparum Dd2 in RBCs, LDH growth readout, 72 h; at 2 µM; stronger effect = higher value.
The target in test [2] is L-lactate dehydrogenase (Plasmodium falciparum (isolate CDC / Honduras)) (UniProt Q27743). Nature of the test: PfLDH activity inhibition – cell lysate, 3D7 strain, counter-screen for P. falciparum growth inhibition project (AID 2304).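 Note: 0% = vehicle and 100% = reference inhibitor.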 The note with it: P. falciparum 3D7 crude extract, LDH APAD/NBT absorbance; at 2 µM; stronger effect = higher value. Background: Counterscreens check selectivity or assay interference.
Chain of L-lactate dehydrogenase (Plasmodium falciparum (isolate CDC / Honduras)) (Q27743 whole entry, looked up): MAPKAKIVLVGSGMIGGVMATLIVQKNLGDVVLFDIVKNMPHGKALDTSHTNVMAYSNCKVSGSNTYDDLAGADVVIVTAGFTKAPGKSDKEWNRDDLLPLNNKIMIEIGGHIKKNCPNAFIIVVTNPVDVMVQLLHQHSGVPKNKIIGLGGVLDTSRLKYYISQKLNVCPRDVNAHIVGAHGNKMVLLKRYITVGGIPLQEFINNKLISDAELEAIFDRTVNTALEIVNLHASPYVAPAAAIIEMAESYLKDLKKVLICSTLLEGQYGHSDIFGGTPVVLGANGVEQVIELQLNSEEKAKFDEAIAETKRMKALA

Test [3] is described as follows: inhibition of 3D7 malaria parasite growth – strain 3D7 (AID 2306).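 Note: 0% = DMSO wells and 100% = chloroquine plus artemisinin control wells.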 The note with it: P. falciparum 3D7 erythrocytic growth, LDH absorbance, 72 h; at 2 µM; stronger effect = higher value.
Test [4] concerns the target Calcium-dependent protein kinase 1 (Plasmodium falciparum (isolate 3D7)) (UniProt P62344). Nature of the test: PfCDPK1 kinase inhibitors, biochemical, TCAMS library (AID 1159585; cut-off not given, nearly all actives have IC50 up to about 0.98 µM;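 note: inhibitors leave more ATP so luminescence rises with inhibition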). The note with it: recombinant PfCDPK1, Kinase-Glo ATP depletion luminescence. On the technique in general: In Kinase-Glo more light means more ATP remaining.
For test [5], the target named is Plasmodium falciparum protein kinase 6 (PK6, PF3D7_1337100) (UniProt Q8IDW1). Description: PfPK6 kinase inhibitors, biochemical, TCAMS library (AID 1159586). The conditions noted are these: recombinant PfPK6, Kinase-Glo ATP depletion luminescence.
Chain of Plasmodium falciparum protein kinase 6 (PK6, PF3D7_1337100) (Q8IDW1 1-305): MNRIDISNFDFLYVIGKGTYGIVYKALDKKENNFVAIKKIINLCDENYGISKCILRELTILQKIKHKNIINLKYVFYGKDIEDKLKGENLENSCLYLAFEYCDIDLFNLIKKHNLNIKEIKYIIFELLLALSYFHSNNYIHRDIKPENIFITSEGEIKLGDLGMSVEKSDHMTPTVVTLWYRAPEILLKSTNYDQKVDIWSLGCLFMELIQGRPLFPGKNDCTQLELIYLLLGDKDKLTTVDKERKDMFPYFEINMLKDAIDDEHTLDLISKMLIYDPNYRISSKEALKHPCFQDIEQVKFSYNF
Test [6] addresses Protein kinase 7 (PK7), Plasmodium falciparum 3D7 (PF3D7_0213400) (UniProt Q7YTF7). Nature of the test: inhibition of Plasmodium PK7 catalytic activity – biochemical, TCAMS antimalarial set, Kinase-Glo luminescence (AID 1159587). The note with it: recombinant PfPK7, Kinase-Glo ATP depletion luminescence.
The target in test [7] is Calcium-dependent protein kinase 4 (Plasmodium falciparum (isolate 3D7)) (UniProt Q8IBS5). Nature of the test: PfCDPK4 kinase inhibitors, biochemical, TCAMS library (AID 1159588; cut-off not given, nearly all actives have IC50 up to about 0.91 µM). The conditions noted are these: recombinant PfCDPK4, Kinase-Glo ATP depletion luminescence.
Chain of Calcium-dependent protein kinase 4 (Plasmodium falciparum (isolate 3D7)) (Q8IBS5 whole entry, looked up): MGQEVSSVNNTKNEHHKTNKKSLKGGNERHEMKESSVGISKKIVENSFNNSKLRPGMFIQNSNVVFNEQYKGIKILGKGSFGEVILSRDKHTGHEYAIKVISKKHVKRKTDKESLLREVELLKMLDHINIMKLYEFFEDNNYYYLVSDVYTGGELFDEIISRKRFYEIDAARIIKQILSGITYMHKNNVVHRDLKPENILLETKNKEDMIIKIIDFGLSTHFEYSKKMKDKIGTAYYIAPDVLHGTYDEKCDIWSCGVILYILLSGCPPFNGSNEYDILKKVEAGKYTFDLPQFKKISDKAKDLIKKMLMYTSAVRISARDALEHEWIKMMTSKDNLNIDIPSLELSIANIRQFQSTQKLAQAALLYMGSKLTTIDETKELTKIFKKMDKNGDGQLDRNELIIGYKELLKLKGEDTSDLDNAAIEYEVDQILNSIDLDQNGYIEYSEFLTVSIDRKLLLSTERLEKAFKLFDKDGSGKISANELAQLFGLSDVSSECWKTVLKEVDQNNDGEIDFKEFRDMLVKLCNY

Chain of Protein kinase 7 (PK7), Plasmodium falciparum 3D7 (PF3D7_0213400) (Q7YTF7 1-343): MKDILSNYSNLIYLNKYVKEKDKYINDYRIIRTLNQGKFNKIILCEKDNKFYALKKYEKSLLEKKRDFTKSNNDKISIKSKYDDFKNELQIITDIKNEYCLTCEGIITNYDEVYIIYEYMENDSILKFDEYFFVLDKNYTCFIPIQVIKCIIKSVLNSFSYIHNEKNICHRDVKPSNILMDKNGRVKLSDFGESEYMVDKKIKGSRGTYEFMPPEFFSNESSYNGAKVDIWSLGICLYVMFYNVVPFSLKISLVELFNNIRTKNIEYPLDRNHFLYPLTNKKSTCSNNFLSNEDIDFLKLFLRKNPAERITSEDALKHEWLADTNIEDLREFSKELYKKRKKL
Chain of Calcium-dependent protein kinase 1 (Plasmodium falciparum (isolate 3D7)) (P62344 whole entry, looked up): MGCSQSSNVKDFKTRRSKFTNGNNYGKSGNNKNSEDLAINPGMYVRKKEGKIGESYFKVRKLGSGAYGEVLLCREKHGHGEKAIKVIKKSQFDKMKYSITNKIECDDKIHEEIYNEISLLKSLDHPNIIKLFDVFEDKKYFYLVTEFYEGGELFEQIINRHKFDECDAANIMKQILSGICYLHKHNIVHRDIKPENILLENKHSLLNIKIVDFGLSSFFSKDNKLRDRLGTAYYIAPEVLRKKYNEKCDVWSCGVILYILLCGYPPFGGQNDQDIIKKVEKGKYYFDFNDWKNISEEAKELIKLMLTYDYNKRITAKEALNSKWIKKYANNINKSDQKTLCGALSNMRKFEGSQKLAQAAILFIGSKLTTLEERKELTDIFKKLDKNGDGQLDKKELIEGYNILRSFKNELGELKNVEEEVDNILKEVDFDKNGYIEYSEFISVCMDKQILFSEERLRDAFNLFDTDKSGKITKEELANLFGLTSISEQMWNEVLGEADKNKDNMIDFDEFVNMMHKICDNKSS

The term inhibition denotes the drop in the measured response relative to a control, in per cent. Turning to `CCCCNCCOc1ccc(-c2nc(-c3ccccc3)c(-c3ccccc3)[nH]2)cc1`, the growth inhibition in test [1] was 34%; in test [3] it was 100% (active). For the same molecule, the inhibition in test [2] is -5%. Besides, the result in test [4], in test [5], in test [6] and in test [7] was inactive.
As for `CC(C)c1ccc2c(c1)C(=O)c1ccc(C(=O)O)cc1S2(=O)=O`, the figures for the growth inhibition in test [1] and in test [3] were 83% (active) and 93% (active), respectively. Further, the inhibition in test [2] was -4%. Besides, the outcome in test [4], in test [5], in test [6] and in test [7] was inactive.
For the molecule `Nc1nc(N)c2c(Sc3ccc(F)cc3)cccc2n1`, the figures for the growth inhibition in test [1] and in test [3] were -3% and 88% (active), respectively. Also, the inhibition in test [2] is 3%. The outcome in test [4], in test [5], in test [6] and in test [7] was inactive.
In the case of `Oc1cc2ccccc2cc1CNC1CCCCC1`, the growth inhibition in test [1] is 89% (active); in test [3], 98% (active). In addition, in test [2], the inhibition is -9%. The outcome in test [4], in test [5], in test [6] and in test [7] was inactive.
In the case of `Cc1[nH]c(C)c(-c2ccc(Oc3ccc(Cl)c(Cl)c3)cc2)c(=O)c1Cl`, the figures for the growth inhibition in test [1] and in test [3] were 97% (active) and 100% (active), respectively. Further, the inhibition in test [2] was -1%. Further, the result in test [4], in test [5], in test [6] and in test [7] was inactive.
With `NC(=NCC1CC1c1ccccc1)c1cccc(C(N)=NCC2CC2c2ccccc2)n1` (stereo unspecified), the growth inhibition is -2% in test [1] and 95% (active) in test [3]. Besides, the inhibition in test [2] is 0%. The outcome in test [4], in test [5], in test [6] and in test [7] was inactive.
Consider `CCN(CC)c1ccc2nc(N)nc(N)c2c1`, for which the growth inhibition is -2% in test [1] and 93% (active) in test [3]. Also, in test [2], the inhibition was 2%. Further, the outcome in test [4], in test [5], in test [6] and in test [7] was inactive.
Consider `Cc1c(C(C)(C)C)ccc2nc(N)nc(N)c12`, for which the figures for the growth inhibition in test [1] and in test [3] were -2% and 89% (active), respectively. Besides, in test [2], the inhibition is -1%. The result in test [4], in test [5], in test [6] and in test [7] was inactive.
In the case of `CCOc1cc(OCC)c2ccccc2c1CNCCCCCCNCc1c(OCC)cc(OCC)c2ccccc12`, the growth inhibition was 89% (active) in test [1] and 101% (active) in test [3]. Moreover, the inhibition in test [2] was 2%. In addition, the outcome in test [4], in test [5], in test [6] and in test [7] was inactive.
On to `CCCCc1nc2nc(N)nc(N)c2cc1CCC`, for which the values for the growth inhibition in test [1] and in test [3] were -3% and 97% (active), respectively. Besides, in test [2], the inhibition was -1%. The outcome in test [4], in test [5], in test [6] and in test [7] was inactive.
For the molecule `CCOc1cc2ncnc(Nc3ccc(OCc4c(Cl)cccc4Cl)c(OC)c3)c2cc1OCC`, the growth inhibition in test [1] is 12%; in test [3], 89% (active). The inhibition in test [2] was 5%. The outcome in test [4], in test [5], in test [6] and in test [7] was inactive.
With `CCOC(=O)c1c(-c2ccccc2)c(C(=O)OCC)n2ccccc12`, the growth inhibition in test [1] was 70% (active); in test [3], 93% (active). For the same molecule, the inhibition in test [2] is -1%. For the same molecule, the result in test [4], in test [5], in test [6] and in test [7] was inactive.
With `CCC(C)c1cnc2nc(N)nc(N)c2c1C` (stereo unspecified), the growth inhibition in test [1] was 1%; in test [3] it was 97% (active). In addition, the inhibition in test [2] was -3%. The result in test [4], in test [5], in test [6] and in test [7] was inactive.
Consider `CCN(C)C(=O)n1ncc2c3c(N)nc(N)nc3ccc21`, for which the figures for the growth inhibition in test [1] and in test [3] were 0% and 95% (active), respectively. Also, in test [2], the inhibition is 6%. For the same molecule, the result in test [4], in test [5], in test [6] and in test [7] was inactive.
As to `CCOc1ccc(CNCCCCCCNCc2ccc(OCC)c3ccccc23)c2ccccc12`, the growth inhibition in test [1] is 75% (active); in test [3], 101% (active). Moreover, the inhibition in test [2] was -4%. Further, the outcome in test [4], in test [5], in test [6] and in test [7] was inactive.
Consider `Nc1ncc(-c2ccc(S(=O)(=O)Nc3ccc(C(=O)N[C@@H](CCC(=O)O)C(=O)O)cc3)cc2)c(=O)[nH]1`, for which the values for the growth inhibition in test [1] and in test [3] were 0% and 99% (active), respectively. Further, in test [2], the inhibition is -3%. Further, the outcome in test [4], in test [5], in test [6] and in test [7] was inactive.
As to `Nc1ncc(-c2ccc(F)c(Cl)c2)c(N)n1`, the values for the growth inhibition in test [1] and in test [3] were -2% and 83% (active), respectively. Further, in test [2], the inhibition was 5%. Also, the result in test [4], in test [5], in test [6] and in test [7] was inactive.
Turning to `Oc1ccc2c(CNC3CCCCC3)c(O)ccc2c1CNC1CCCCC1`, the growth inhibition in test [1] and in test [3] was 101% (active) throughout. For the same molecule, in test [2], the inhibition was -4%. Moreover, the result in test [4], in test [5], in test [6] and in test [7] was inactive.
For `Cn1c(=N)cc(-c2cccc(I)c2)c2c(=O)[nH]c(N)nc21`, the growth inhibition in test [1] is 75% (active); in test [3], 89% (active). In test [2], the inhibition is 6%. Besides, the outcome in test [4], in test [5], in test [6] and in test [7] was inactive.
With `CN(C)S(=O)(=O)n1ccc2c3c(N)nc(N)nc3ccc21`, the growth inhibition in test [1] is -3%; in test [3], 94% (active). For the same molecule, the inhibition in test [2] was -4%. The result in test [4], in test [5], in test [6] and in test [7] was inactive.
For `CC(C)Cn1ccc2c3c(N)nc(N)nc3ccc21`, the growth inhibition in test [1] and in test [3] was 96% (active) throughout. In test [2], the inhibition is 1%. The result in test [4], in test [5], in test [6] and in test [7] was inactive.
On to `Cc1[nH]c(C)c(-c2ccc(Oc3cc(Cl)cc(Cl)c3)cc2)c(=O)c1Cl`, for which the growth inhibition in test [1] and in test [3] was 96% (active) throughout. Also, in test [2], the inhibition is -7%. In addition, the outcome in test [4], in test [5], in test [6] and in test [7] was inactive.
As to `Cc1[nH]c(C)c(-c2ccc(Oc3cccc(OC(F)(F)F)c3)cc2)c(=O)c1Cl`, the growth inhibition in test [1] and in test [3] was 97% (active) each time. Also, the inhibition in test [2] was -1%. The result in test [4], in test [5], in test [6] and in test [7] was inactive.
